± gives the standard deviation of the averaged measurements.

From the supplement of paper PMC8866396 come the findings set out here.

One experiment concerns IL-6-GFP PC-9GR. The experiment can be described thus: cell viability (CCK-8 OD) relative to DMSO control (fraction of control); higher = more viable cells. The following applies: compound concentration: 10 uM; treatment time: 48 h. The procedure, abridged: (§1)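 PC-9 and PC-9GR lung cancer cells overexpressing IL-6-GFP from a lentiviral construct were plated at 3000 cells/well in 96-well plates. Each compound from a purchased 510-compound library was added at a final 10 μM for 48 h, with a parallel plate set used for GFP imaging. Viability was measured by CCK-8 absorbance and expressed as each well's optical density divided by the vehicle (DMSO) control well, from two independent replicates.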

Another experiment has as its system IL-6-GFP PC-9. The description is as above. The following applies: compound concentration: 10 uM; treatment time: 48 h. In outline:
as §1

In the case of `CCCC1CC(C(=O)NC(C(C)O)C2OC(SC)C(O)C(O)C2O)N(C)C1.Cl` (configuration not stated) [Lincomycin HCl], the results for the cell viability in the experiment on IL-6-GFP PC-9GR and in the experiment on IL-6-GFP PC-9 were 1.13 ± 0.27 and 0.958 ± 0.048, respectively.

Turning to `CCC(=O)OCC(=O)C1(OC(=O)CC)C(C)CC2C3CCC4=CC(=O)C=CC4(C)C3(Cl)C(O)CC21C` (configuration not stated) [Beclomethasone dipropionate], the cell viability in the experiment with IL-6-GFP PC-9GR turned out to be 0.987 ± 0.24; in the experiment with IL-6-GFP PC-9, 0.797 ± 0.12.

On to `COc1ccc2c(c1)c(CC(=O)OCC(=O)O)c(C)n2C(=O)c1ccc(Cl)cc1` [Acemetacin], for which the figures for the cell viability in the experiment on IL-6-GFP PC-9GR and in the experiment on IL-6-GFP PC-9 were 1.07 ± 0.14 and 0.954 ± 0.2, respectively.

Take `CC(=O)c1c(C)c2cnc(Nc3ccc(N4CCNCC4)cn3)nc2n(C2CCCC2)c1=O.Cl`: the cell viability with IL-6-GFP PC-9GR is 0.661 ± 0.17; in the experiment with IL-6-GFP PC-9, 0.694 ± 0.11.

Take `Nc1ccc(O)c(C(=O)O)c1` [Mesalamine]: the figures for the cell viability in the experiment on IL-6-GFP PC-9GR and with IL-6-GFP PC-9 were 1.27 ± 0.035 and 1.06 ± 0.072, respectively.

Turning to `CC1CC2C3CCC4=CC(=O)C=CC4(C)C3C(=O)CC2(C)C1(O)C(=O)CO` (configuration not stated) [Meprednisone], the figures for the cell viability in the experiment with IL-6-GFP PC-9GR and in the experiment on IL-6-GFP PC-9 were 1.25 ± 0.14 and 1.46 ± 0.35, respectively.

In the case of `CCc1ccc(Cc2ccc3c(c2)C2(OC3)OC(CO)C(O)C(O)C2O)cc1.O` (configuration not stated) [Tofogliflozin(CSG 452)], the cell viability in the experiment with IL-6-GFP PC-9GR was determined as 0.92 ± 0.21; in the experiment with IL-6-GFP PC-9 it was 1.02 ± 0.25.

Regarding `CC(CCC(=O)[O-])C1CCC2C3C(O)CC4CC(O)CCC4(C)C3CC(O)C12C.[Na+]` (configuration not stated) [Sodium cholate], the cell viability in the experiment on IL-6-GFP PC-9GR was found to be 0.344 ± 0.23; with IL-6-GFP PC-9, 0.997 ± 0.067.

Consider `CC(=O)Oc1cccc2c1C(=O)c1c(OC(C)=O)cc(C(=O)O)cc1C2=O` [Diacerein], for which the cell viability in the experiment on IL-6-GFP PC-9GR amounted to 1.14 ± 0.39; in the experiment on IL-6-GFP PC-9 it was 0.97 ± 0.034.

In the case of `Nc1cc(C(Cl)=C(Cl)Cl)c(S(N)(=O)=O)cc1S(N)(=O)=O` [Clorsulon], the figures for the cell viability with IL-6-GFP PC-9GR and in the experiment with IL-6-GFP PC-9 were 1.21 ± 0.16 and 1.08 ± 0.11, respectively.

As for `COc1ccc2cc1Oc1ccc(cc1)CC1c3cc(c(OC)cc3CCN1C)Oc1c(O)c(OC)cc3c1C(C2)N(C)CC3` (configuration not stated) [Fangchinoline], the cell viability with IL-6-GFP PC-9GR was determined as 1.18 ± 0.33; with IL-6-GFP PC-9, 1.09 ± 0.13.

Turning to `C#Cc1cccc(Nc2ncnc3cc4c(cc23)OCCOCCOCCO4)c1` [Icotinib], the cell viability with IL-6-GFP PC-9GR amounted to 1.18 ± 0.048; in the experiment with IL-6-GFP PC-9, 0.58 ± 0.11.

For the compound `COc1cc(N2CCC(N3CCN(C)CC3)CC2)ccc1Nc1ncc(Cl)c(Nc2ccccc2P(C)(C)=O)n1`, the cell viability with IL-6-GFP PC-9GR was 0.688 ± 0.15; in the experiment with IL-6-GFP PC-9, 0.41 ± 0.083.

As for `O=C(Oc1ccccc1C(=O)O)c1ccccc1O` [Sasapyrine], the cell viability was 0.988 ± 0.067 in the experiment on IL-6-GFP PC-9GR and 1.25 ± 0.019 in the experiment on IL-6-GFP PC-9.

As to `Nc1c(CC(=O)[O-])cccc1C(=O)c1ccc(Br)cc1.[Na+]` [Bromfenac Sodium], the cell viability with IL-6-GFP PC-9GR was 0.923 ± 0.095; with IL-6-GFP PC-9, 1 ± 0.14.

Take `CN1C(C(=O)Nc2ccccn2)=C(O)c2sc(Cl)cc2S1(=O)=O` [Lornoxicam]: the cell viability was 0.71 ± 0.3 in the experiment on IL-6-GFP PC-9GR and 1.1 ± 0.23 in the experiment on IL-6-GFP PC-9.

`Cc1c(-c2ccc(O)cc2)n(Cc2ccc(OCCN3CCCCCC3)cc2)c2ccc(O)cc12.Cl` [Bazedoxifene HCl]: the cell viability worked out at 0.539 ± 0.098 in the experiment with IL-6-GFP PC-9GR and 0.51 ± 0.077 with IL-6-GFP PC-9.

In the case of `O=c1cc[nH]c(=O)[nH]1` [Uracil], the figures for the cell viability with IL-6-GFP PC-9GR and in the experiment with IL-6-GFP PC-9 were 0.909 ± 0.021 and 0.701 ± 0.11, respectively.

As for `CC(OCC1(c2ccccc2)CCC2(CCC(=O)N2)CN1)c1cc(C(F)(F)F)cc(C(F)(F)F)c1` (configuration not stated) [Rolapitant], the cell viability in the experiment with IL-6-GFP PC-9GR was found to be 0.76 ± 0.035; in the experiment on IL-6-GFP PC-9, 0.853 ± 0.26.

`O=C(O)Cc1ccccc1Nc1c(Cl)cccc1Cl` [Diclofenac acid]: the cell viability was determined as 1.07 ± 0.24 in the experiment on IL-6-GFP PC-9GR and 1.12 ± 0.17 in the experiment with IL-6-GFP PC-9.

As to `CC(=O)OC1(C(C)=O)CCC2C3CC(C)C4=CC(=O)C=CC4(C)C3(F)C(O)CC21C` (configuration not stated) [Fluorometholone Acetate], the cell viability in the experiment on IL-6-GFP PC-9GR was determined as 0.701 ± 0.05; with IL-6-GFP PC-9, 0.947 ± 0.087.

As for `CC(C)=CCOc1ccc(/C=C/C(=O)c2ccc(OCC=C(C)C)cc2OCC(=O)O)cc1` [Sofalcone], the cell viability in the experiment on IL-6-GFP PC-9GR was 0.969 ± 0.2; with IL-6-GFP PC-9 it was 1.01 ± 0.23.

As to `C=C1c2cccc(O)c2C(=O)C2=C(O)C3(O)C(=O)C(C(N)=O)=C(O)C(N(C)C)C3C(O)C12.Cl` (configuration not stated) [Methacycline HCl], the cell viability in the experiment with IL-6-GFP PC-9GR was 0.894 ± 0.32; in the experiment on IL-6-GFP PC-9 it was 1 ± 0.072.

For `O=C(OCC1OC(OC(=O)c2cc(O)c(O)c(OC(=O)c3cc(O)c(O)c(O)c3)c2)C(OC(=O)c2cc(O)c(O)c(OC(=O)c3cc(O)c(O)c(O)c3)c2)C(OC(=O)c2cc(O)c(O)c(OC(=O)c3cc(O)c(O)c(O)c3)c2)C1OC(=O)c1cc(O)c(O)c(OC(=O)c2cc(O)c(O)c(O)c2)c1)c1cc(O)c(O)c(OC(=O)c2cc(O)c(O)c(O)c2)c1` (configuration not stated) [Tannic acid], the cell viability came to 1.05 ± 0.11 with IL-6-GFP PC-9GR and 1.2 ± 0.23 with IL-6-GFP PC-9.

Take `CC(=O)OC(C)C(C)C(=O)OCC12C3CC4(C)C(=CCC5C6(C)CCC(OC7OC(C(=O)[O][Na])C(OC8OC(CO)C(O)C(O)C8O)C(O)C7OC7OCC(O)C(O)C7O)C(C)(CO)C6CCC54C)C1CC(C)(C)C(O3)C2O` (configuration not stated) [Sodium Aescinate]: the figures for the cell viability in the experiment on IL-6-GFP PC-9GR and in the experiment with IL-6-GFP PC-9 were 0.632 ± 0.25 and 1 ± 0.18, respectively.

With `C#Cc1cccc(Nc2ncnc3cc(OCCOC)c(OCCOC)cc23)c1` [Erlotinib], the cell viability worked out at 0.81 ± 0.028 with IL-6-GFP PC-9GR and 0.616 ± 0.035 in the experiment on IL-6-GFP PC-9.

Turning to `CN(C(=O)c1c(O)c2ccccc2n(C)c1=O)c1ccccc1` [Roquinimex], the cell viability was determined as 0.937 ± 0.35 with IL-6-GFP PC-9GR and 1.15 ± 0.038 in the experiment with IL-6-GFP PC-9.

As to `COc1cccc2c1C(=O)c1c(O)c3c(c(O)c1C2=O)CC(O)(C(=O)CO)CC3OC1CC(N)C(O)C(C)O1.Cl` (configuration not stated) [Epirubicin HCl], the values for the cell viability in the experiment with IL-6-GFP PC-9GR and with IL-6-GFP PC-9 were 0.141 ± 0.14 and 0.1407 ± 0.00071, respectively.

`Nc1nnc(-c2cccc(Cl)c2Cl)c(N)n1` [Lamotrigine]: the cell viability in the experiment on IL-6-GFP PC-9GR was 1.12 ± 0.3; with IL-6-GFP PC-9, 1.05 ± 0.16.

For `CS(=O)(=O)Nc1cc2occ(NC=O)c(=O)c2cc1Oc1ccccc1` [Iguratimod], the cell viability turned out to be 1.46 ± 0.37 with IL-6-GFP PC-9GR and 1.02 ± 0.19 with IL-6-GFP PC-9.

As for `CCCCCCNC(=O)n1cc(F)c(=O)[nH]c1=O` [Carmofur], the figures for the cell viability in the experiment on IL-6-GFP PC-9GR and in the experiment with IL-6-GFP PC-9 were 0.934 ± 0.022 and 0.906 ± 0.14, respectively.
